Bioassay records as filed in PubChem BioAssay.
The entries come from a sample that favours hits as a whole.
TbREL1 inh: TbREL1 inhibition, primary screen; P86926; TbREL1 RNA ligation, FRET fluorescence; inhibition, % at 9.66 µM; 89,000 compounds, 0.49% hits;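 active = inhibition above the mean inhibition across all screened compounds plus 3 SD, cut at about 11% in these data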
Target sequence (P86926 whole entry, looked up): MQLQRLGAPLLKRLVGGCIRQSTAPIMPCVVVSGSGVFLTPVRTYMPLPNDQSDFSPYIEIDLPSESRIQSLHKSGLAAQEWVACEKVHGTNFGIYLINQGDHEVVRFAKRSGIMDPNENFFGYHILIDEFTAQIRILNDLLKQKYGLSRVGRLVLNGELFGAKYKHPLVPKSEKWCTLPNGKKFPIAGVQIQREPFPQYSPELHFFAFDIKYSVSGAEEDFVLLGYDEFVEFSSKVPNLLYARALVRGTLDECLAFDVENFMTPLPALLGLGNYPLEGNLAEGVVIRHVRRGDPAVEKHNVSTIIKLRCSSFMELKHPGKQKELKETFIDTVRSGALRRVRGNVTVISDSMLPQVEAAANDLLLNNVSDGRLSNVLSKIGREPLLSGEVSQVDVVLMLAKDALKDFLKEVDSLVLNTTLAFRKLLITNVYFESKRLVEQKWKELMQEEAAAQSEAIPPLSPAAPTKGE
TbREL1 confirm: TbREL1 inhibition, confirmation | AID 1117282 | TbREL1 RNA ligation, FRET fluorescence | shares compounds with TbREL1 inh | inhibition, % at 9.66 µM | 390 compounds, 37% hits;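 active = mean inhibition across replicates above a set limit taken from the earlier primary screen, cut at about 11% in these data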
A number is an active result; n = inactive.

SMILES	TbREL1 inh	others
Cc1cc2nc(-c3ccco3)c(Cc3ccccc3C(F)(F)F)n2c(C)c1Br	n
C=CCN(c1ccccc1)S(=O)(=O)c1cccc(C(=O)NC2CCC(O)CC2)c1 (configuration not stated)	n
CCCCCCC(=O)NC1CCCCN(Cc2ccc(C)cc2)C1=O (configuration not stated)	n
CC(Cc1ccccc1)NC(=O)CCNNC(=O)c1ccncc1 (configuration not stated)	n
CCCCNC(=O)O[C@H]1CC[C@@]23CCCN2C(=O)CCC[C@H]3[C@H]1CCC	n
Cc1ccc(NC(=O)C2CC3CCC2C3)cc1 (configuration not stated)	n
Cc1ccccc1N1CCN(C(=O)COc2cc(=O)n(C)c3ccccc23)CC1	n
C=CCN=C1NC(c2ccccc2C(F)(F)F)C(C(=O)OC)=C(C)N1Cc1ccc(C(F)(F)F)cc1 (configuration not stated)	14.3	TbREL1 confirm=18.2
COc1ccc2ccccc2c1C=NNC(=O)CN1CCN(Cc2ccccc2)CC1	n
c1ccc(CCNCCOc2ccccc2)cc1	n
CC1(C)Cc2c(c(-c3ccccc3)[nH]c(=O)c2C#N)CS1	n
C=CCN=C1NC(c2ccc(F)cc2)C(C(=O)OC)=C(C)N1Cc1ccccc1C(F)(F)F (configuration not stated)	13.5	TbREL1 confirm=13.9
C[C@@H]1[C@@H](c2ccccc2)OC(O)([C@H](Cc2ccccc2)NC(=O)OC(C)(C)C)CN1C (some centres not stated)	n
Cc1cccc(CN2[C@@H](C)[C@H](c3ccccc3)Oc3cc(Br)ccc3S2(=O)=O)c1	n
COc1ccc(-n2c(SCC(=O)Nc3ccc(S(=O)(=O)Nc4nccs4)cc3)nnc2-c2ccco2)cc1	n
Cc1[nH]c2ccccc2c1CC(=O)Nc1ccc(Nc2cccnc2)c(Br)c1	n
CCOc1ccc(N(CC(=O)Nc2c(C)n(C)n(-c3ccccc3)c2=O)S(=O)(=O)c2cccs2)cc1	n
COC(=O)[C@]12C[C@H](CC(=O)NCCCCc3ccccc3)C(=O)N(Cc3ccc4c(c3)OCO4)C1=C[C@H](C(C)C)O[C@@H]2C1CC1	n
COC(=O)[C@]12C[C@H](CC(=O)N3CCN(C(=O)c4ccco4)CC3)C(=O)N(Cc3cccc4ccccc34)C1=C[C@H](C(C)C)O[C@@H]2C1CC1	n
O=C1CCC[C@H]2C[C@H](NCc3ccc(Cl)cc3)CC[C@]23CCCN13	n
COc1cc2c(cc1NC(=O)CSc1nnc(-c3ccccn3)n1-c1ccccc1)oc1ccccc12	n
O=C(Nc1nnc(-c2ccc(Cl)cc2)o1)NC1CCCCC1	n
CC(C)Nc1nc(NCCOc2ccccc2Cl)c2sc(-c3ccccc3)cc2n1	13	TbREL1 confirm=16
Cc1ccc(F)cc1C(=O)N1CCCC(c2nc(-c3cccs3)no2)C1 (configuration not stated)	n
COc1ccc(-c2nc(CN3CCN(c4cc(C)nc(C)c4)CC3)c(C)o2)c2ccccc12	15	TbREL1 confirm=n
SMILES	TbREL1 inh	others
O=Nc1c(O)n(Cc2ccccc2)c2ccccc12	n
COC(=O)C1=C(C)N(Cc2cccc(C(F)(F)F)c2)C(=NCC2CC2)NC1c1ccccc1C(F)(F)F (configuration not stated)	15.2	TbREL1 confirm=15.5
Cc1cc(N2CCNC[C@@H]2C)ccc1N1CCS(=O)(=O)CC1	n
Cc1ccc(CNc2ccc3nnc(-c4ccccc4)n3n2)cc1	11.1
Nc1ncc(CCN2CCOCC2)c(-c2ccc(F)cc2)n1	14.6	TbREL1 confirm=n
CC(C)c1cc(C(=O)NCCc2ccccc2)no1	11	TbREL1 confirm=n
Cc1[nH]c2ccccc2c1CC(=O)Nc1ccc(Nc2cccnc2)c(-c2ccc(Oc3ccccc3)cc2)c1	n
N=C1S/C(=C\c2ccc(-c3ccccc3C(=O)O)o2)C(=O)N1c1ccc2c(c1)OCO2	n
O=c1c2c([N+](=O)[O-])cc([N+](=O)[O-])cc2sn1Cc1ccccc1	n
COc1ccc(-c2cnnc(N/N=C/c3ccc(OC)c(OC)c3)n2)cc1	11	TbREL1 confirm=n
C=CCN1C/C(=C/c2ccccc2)N2C(=O)CC(c3ccccc3)N=C12 (configuration not stated)	n
O=c1c([N+](=O)[O-])c(Cl)c2ccccc2n1Cc1ccccc1	17	TbREL1 confirm=n
NC(Cc1ccc(C(F)(F)F)cc1)c1csc(Nc2nncc3ccccc23)n1 (configuration not stated)	n
Cn1c(N)c(C(=O)CSc2nnc(-c3c[nH]c4ccccc34)n2C2CC2)c(=O)[nH]c1=O	15	TbREL1 confirm=n
COC(=O)[C@H](C)NC(=O)[C@@H]1CC=C[C@@H]2CCN(CCc3ccccc3)C(=O)[C@@H]21	n
Cc1ccc2nc(N(CCCN(C)C)C(=O)c3ccc(S(=O)(=O)N4CCc5ccccc5C4)cc3)sc2c1	n
COC(=O)c1ccc(Cn2cc([N+](=O)[O-])cn2)cc1	n
O=C(O)c1cccc(S(=O)(=O)N(Cc2ccccc2)c2ccc(Cl)cc2)c1	n
COc1ccc2nc(C)cc(NCc3cccc(C(F)(F)F)c3)c2c1	13	TbREL1 confirm=16
CCOC(=O)N1CCN(C(=O)C[C@@H]2C(=O)N3CCCC4=C3[C@@]2(C(=O)OC)CCCC4)CC1	n
Cc1ccccc1Cn1ccc2ccc(-c3ccc4ccn(Cc5ccccc5)c4c3)cc21	n
O=C(CCNc1ccc(Cl)cc1)c1cccs1	n
C=CCNC(=O)CN(C(=O)Cc1ccc(Cl)nc1)c1cccc(Br)c1	n
O=C(NC1CCCCC1)c1ccc([N+](=O)[O-])cc1	n
CCOc1ccc(-n2c(SC/C=C/c3ccccc3)nnc2-c2cccs2)cc1	n
SMILES	TbREL1 inh	others
OCCOCCn1c(CCNc2nc(-c3ccc(F)cc3)cs2)nc2cc(C(F)(F)F)ccc21	n
CCN(CC)C(=O)Cn1c2ccccc2c2nc3n(c(=O)c21)CCS3	n
Cc1ccc2nsnc2c1NC(=O)Cc1ccc(Cl)cc1	n
CC(C)N(C(=O)CSc1ncnc2sc(-c3ccccc3)cc12)C(C)C	n
CC1(C(=O)Nc2ccc3[nH]ncc3c2)CCN1C(=O)Cc1ccc(-c2ccccc2)cc1 (configuration not stated)	n
O=C(NCCc1ccccc1F)c1cc2ccccn2n1	n
C[C@H]1C(=O)N2[C@@H](C[C@]3(c4c[nH]c5ccccc45)c4ccccc4N(S(=O)(=O)c4ccccc4)[C@H]23)C(=O)N1C	n
CS(=O)(=O)N1C[C@]2(c3ccccc3)CC1Cc1ccccc12	n
Cc1cccc(C(=O)Oc2ccc(/C=N/NC(=O)c3ccc(O)cc3)cc2)c1	n
Clc1ccc(OCCNCCc2ccccc2)cc1	n
Fc1ccccc1-c1n[nH]c(=S)n1N=Cc1ccc(OCc2ccccc2)cc1	n
O=S(=O)(c1ccccc1F)N1CCC(c2nc3ccccc3o2)CC1	n
CCn1c2ccccc2c2cc(NC(=O)COC(=O)c3cc(Cl)c(N)cc3OC)ccc21	12	TbREL1 confirm=n
CCC(C)[C@H](NC(=O)[C@H](CC(C)C)NC(=O)OC(C)(C)C)C(=O)N[C@@H](Cc1ccccc1)C(=O)OC (some centres not stated)	n
O=C(NCCCN1CCOCC1)c1cccc(S(=O)(=O)N2CCc3ccccc32)c1	n
O=C(CSc1nnc(-c2ccccn2)n1-c1ccc(Cl)cc1)Nc1ccc(S(=O)(=O)Nc2nccs2)cc1	n
CC(=O)c1cccc(NC(=O)C2(C)Cc3c(-c4cccc(C(N)=O)c4)ccnc3O2)c1 (configuration not stated)	n
Cc1onc(-c2ccccc2)c1C(=O)N(Cc1ccccn1)Cc1ccccn1	11.3	TbREL1 confirm=n
